In this assay the test system is VDR:RXRa (NR concentration 270 nM, RXRa partner concentration 90 nM). The assay is described as follows: PBM binding z-score (relative to random genomic background probes); higher = stronger binding; sequences stand for … in GC…GCGATTGACAGCGTAGAATGAAGG
How it is done: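 Protein-binding microarray (Agilent 4x180K custom design, double-stranded 60-nt probes: 5' GC cap, 34-nt variable region, 24-nt constant primer region; full probe sequence given). Purified or IVT nuclear receptor:RXRα heterodimers (3:1 NR:RXRα, mostly 270:90 nM) or homodimers were incubated for 1 h in PBS with 2% milk and no ligand, then detected with Alexa488 antibodies. Fluorescence from o1-orientation probes (~5 replicates averaged) was converted to z-scores against 500 random hg19 background probes. Variable regions are seed direct-repeat (DR0–DR5) sites, all their single-nucleotide variants and half-site ablations.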
As to GGATATAGGTAATACAAGGTGAAAGTCCGATTGT, the PBM binding z-score was 0.64.

As to CCTACTGGGCCACGAAAGGTCATTAATTCAGTGA, the PBM binding z-score worked out at 3.74.

GCTAGCAGGCCATTTGGGTCACTCATTGACGGGC displayed a PBM binding z-score of 0.798.

CGAACTAGGTCATCCAGGACAGGGAATACATTGA showed a PBM binding z-score of 4.1.

As for CCTTACGCGTCAAGGTTATAGCACGGGTGGTACG, the PBM binding z-score was determined as 0.442.

On to AGTCAAAGTTCAGGACGAGGGAACGTAAAGCACG, for which the PBM binding z-score is 2.05.

In the case of AGTCAAAGTTCACTAGGTAAGGTAAGATTCAGCT, the PBM binding z-score was found to be 3.96.

GCTCGGAGGACTAGGTCAGAGCTTTGTCCGTAGA showed a PBM binding z-score of -0.562.

As to CCGACTGGGGCAGAAAGATTACCATACCATCCGG, the PBM binding z-score is -0.535.

CCTGCTGGGTCATGGTCAGCTAATCTACAGTATG had a PBM binding z-score of 1.28.

Consider TCTATTAGTTGATTAGGGTAACCGAAACAGCGGA, for which the PBM binding z-score amounted to 0.996.

As to ACAGACAGGTGTTGAAGGTAACTCAGGCTATCAT, the PBM binding z-score is -0.203.

As for TCGAGTAGGTTAGGCGGGGCATTCAGCCAACATA, the PBM binding z-score was determined as 1.43.

Sequence TCTTGTAGCTCAACAGGAGGTTAAGAAAGATCGA came in with a PBM binding z-score of 0.0738.

As to CAAACTAGGTCAAGGTCCAAGTCGGTTTGTGCCA, the PBM binding z-score was found to be 2.18.

Take CGTCCAAGGTCAGCAGGTCAGTGATAGCGACGTG: the PBM binding z-score is 3.91.

The sequence CAAACTAGGTCAAGAGGACAAAGTCCGCTTCCCG gave a PBM binding z-score of 1.98.

Sequence ACAGACAGGTGATGAAGGTAACTCACGCTATCAT gave a PBM binding z-score of 0.327.

Take CCTTACGGGTCACTGACAGGTTATATCATTTGGA: the PBM binding z-score was found to be 3.81.

The sequence CGTCCAAGGTCAGCAGGTCGGTGAAAGCGACGTG showed a PBM binding z-score of 3.71.

The sequence AGAATGAGGTTATTAAGATCAGGGAATTGCGGTC gave a PBM binding z-score of 2.62.

TCTGCTATGTCAGTTGGTCAGCTAACGAGCTGCC registered a PBM binding z-score of -0.176.

Sequence TCTGCTAGGTCAACGATGGTCTGCTAATCTGCTA had a PBM binding z-score of 0.981.

As to CCTACTGGGCCATTCAGAGTTCATTGATCATATG, the PBM binding z-score came out at 3.5.

Turning to ACAGACAGGTGATGAAGATAACTCAGGCTATCAT, the PBM binding z-score was -0.422.

With AGGATGAGGTTATTAAGATCAGGGAATTGCGGTC, the PBM binding z-score was found to be 2.66.

ATCTCTAGGTAAGACTCAGTTCAGTGCAGAACGC: the PBM binding z-score was found to be 0.866.

ACAGACAGGTGAGTGAAGGTAACCCAGCTGGACG: the PBM binding z-score was -0.336.

Regarding AGAATGACGTTAAGATCAGGGAAACAGAATACAT, the PBM binding z-score is -0.215.

The sequence CCTAGTTGGTCAGGAGGTCATACACCGGATATGA registered a PBM binding z-score of 3.75.

Regarding CCGACTGGGGCGTAAGGTTACCATAAGCCAGCCC, the PBM binding z-score is 0.154.

On to CAAACTAGGTGAAGGTCAAAGTCGGTTTGTGCCA, for which the PBM binding z-score was determined as 3.79.

In the case of CTACCAAGGTGAACAGGGTCGTTGATTACTATTC, the PBM binding z-score is 5.66.

CCTTACGGGTCACGAGGTAATAGCACGACGAGCG gave a PBM binding z-score of 4.18.

As to GCTATTAGTTGAAATGGCAACCGAATGATTCTCG, the PBM binding z-score was -0.304.

ATCTCTAGGAAAAAGTTCAGTGAATCCCGAGGAT: the PBM binding z-score worked out at 0.44.

ACTATTAGTTGACTTAGGGCAACCAATACGACGC: the PBM binding z-score was 0.354.

TCATATAGGTAAAGGTGCAAGTCGAACGATATGA yielded a PBM binding z-score of 0.567.

On to TCTTGGAGATCAAAGGTTAAGAAAGCCGAAGCCT, for which the PBM binding z-score was 1.57.

For the sequence ACTTGCGGGTCAACGAGGTTATAGCACGCGTATA, the PBM binding z-score is 7.55.

These data come from the supplement of paper PMC6555819.
